# From PubChem BioAssay (NCI)
# Compounds without any hit were thinned out: in the full panel of roughly 83,000, 20% have a hit.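 Testing used 96-well plates and a 48-hour single-concentration exposure. Example: -40 means 40% of the starting cells died.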 Unmarked numbers belong to inactive results. Calls of active or inactive are those of the source. Rule for the calls: active = growth percent below 10; inactive = the rest. *1 amine or outer side, *2 acyl side, *3 side chain or, on linkers, in order; H or OH if unused. Where a SMILES comes first, the peptide text is derived from it. [ ]: non-standard residue; d: D form. The star is where a group is joined. X5 = CCC(=O)CC1CC(C)CC(C(=O)[*:2])N1[*:1]; X4 = CCCCCCCCC(C)C(=O)*; Aib = CC(C)(N)C(=O)O; X6 = CC(CN(C)CCO)N*
# Key:
# Assay in all cases: NCI-60 one-dose screen, 48 h (100 = growth as untreated, 0 = no growth, -100 = all killed)
# Conditions in all cases: 10 µM unless noted
# SK-MEL-2 melanoma = system: SK-MEL-2 melanoma
# SN12C renal = system: SN12C renal
# UO-31 renal = system: UO-31 renal
# ACHN renal = system: ACHN renal
# CAKI-1 renal = system: CAKI-1 renal
# A498 renal = system: A498 renal
# MOLT-4 leukemia = system: MOLT-4 leukemia
# TK-10 renal = system: TK-10 renal
# CCRF-CEM leukemia = system: CCRF-CEM leukemia
# EKVX NSCLC = system: EKVX NSCLC
Structure (SMILES),growth (SK-MEL-2 melanoma),growth (SN12C renal),growth (UO-31 renal),growth (ACHN renal),growth (CAKI-1 renal),growth (A498 renal),growth (MOLT-4 leukemia),growth (TK-10 renal),growth (CCRF-CEM leukemia),growth (EKVX NSCLC)
CC(C)c1ccc(Nc2n[nH]c(=S)s2)cc1,111%,98.2%,83.7%,106%,114%,94.6%,97.6%,–,–,–
CCCC[n+]1c(/C=C\c2c(OC)cc(OC)cc2OC)ccc2ccccc21,-44.7% (active),3.62% (active),1.45% (active),–,-41.6% (active),-23.4% (active),-22.5% (active),-12.7% (active),1.26% (active),–
CC1(O)CCCCCC1,105%,99.9%,82.6%,103%,101%,75.3%,92.8%,99.5%,92.7%,–
O=C(/C(Cl)=N/O)c1ccc(-c2ccccc2)cc1,110%,103%,57.9%,86.8%,91.1%,123%,83.3%,–,8.56% (active),–
O=C1/C(=C/c2ccccn2)CCc2ccccc21,105%,102%,101%,104%,84.8%,77.7%,49%,95.4%,51.6%,–
O=C1C=CC(=O)c2c(O)c(CO)c(CO)c(O)c21,–,101%,75.5%,95.3%,93.4%,120%,86.6%,107%,78.5%,105%
O=C(c1ccccc1)c1cc2ccccc2oc1=O,–,89.4%,59.3%,101%,98.7%,117%,105%,130%,101%,95.5%
CCCCCCCCc1cc(Cl)c(O)c(Cl)c1,–,103%,97.2%,103%,89.6%,108%,98.2%,–,111%,98.9%
CCCCCCCCCCCCN1C(C)=CS/C1=C\C=C\c1scc(C)[n+]1CCCCCCCCCCCC,1.51% (active),18.2%,–,38.6%,27.5%,–,11.1%,11.9%,20%,–
CCCCCCCCCCCC1N=C(N)N=C(N)N1c1cccc(Br)c1 (stereo not drawn),–,8.08% (active),71.9%,–,80.5%,76.1%,-16.5% (active),-45% (active),-15.1% (active),43.2%
O=C1C(=O)c2cc([N+](=O)[O-])ccc2-c2ccccc21,–,-88.9% (active),-87.7% (active),–,-68.6% (active),110%,0.151% (active),-85.2% (active),-13.5% (active),-88.8% (active)
CN1CCC(c2ccccc2)(c2ccccc2)C(=O)C1,–,101%,68.9%,102%,71.2%,106%,92.7%,76.4%,29.1%,47.3%
CCN1/C(=C/C(C)=C/c2sc3ccc4ccccc4c3[n+]2CC)Sc2ccc3ccccc3c21,–,-84.9% (active),-89.8% (active),-97.2% (active),-97.9% (active),-98.3% (active),-43.6% (active),-97.3% (active),–,-90.8% (active)
CN(C)c1ccc(/C=C/c2sc3ccc4ccccc4c3[n+]2C)cc1,–,-54.3% (active),15.9%,-49.3% (active),-10.9% (active),-20.8% (active),-26.7% (active),–,-8.92% (active),-13.6% (active)
Oc1ccc(Cl)cc1Cc1cc(Cl)ccc1O,–,11.4%,22.9%,26.1%,83.5%,63.6%,41.3%,–,22.7%,60.9%
Oc1ccc2ccccc2c1N=Nc1ccccn1,–,35.4%,33.1%,11.9%,11.7%,79.9%,11.4%,6% (active),–,22.2%
O=C(C[P+](c1ccccc1)(c1ccccc1)c1ccccc1)c1ccccc1,–,87.9%,71.8%,94.3%,84.5%,79.8%,92.3%,94.4%,90.5%,88.5%
CCSc1nc2ccccc2o1,–,88.9%,79.4%,99%,87.9%,83.6%,100%,102%,97.5%,104%
CCCCCCCCCCCCCCCCCC1=NCCCN1CCO,111%,96.8%,–,112%,105%,–,102%,116%,97.4%,–
CCCCCCN(CCCCCC)CCCNc1nccc2ccccc12,21.4%,18.7%,–,–,21.4%,–,11.8%,39.8%,12.4%,–
CCCCCCCCC(C)C(=O)N1CCCC1C(=O)N1C(CC(=O)CC)CC(C)CC1C(=O)NC(C)C(=O)NC(C)(C)C(=O)NC(C)(C)C(=O)NC(C(=O)NC(C)C(=O)NC(C)(C)C(=O)NC(C)(C)C(=O)NC(C)CN(C)CCO)C(C)CC (stereo not drawn) (X4-P[X5]A[Aib][Aib]IA[Aib][Aib]-X6; configuration not given here),–,-78.5% (active),-48.1% (active),-54.5% (active),7.86% (active),–,-40.9% (active),-50.5% (active),-33.3% (active),-25.3% (active)
c1ccc2sc(SSN3CC4CCC(CC4)C3)nc2c1,–,104%,55.1%,98.3%,104%,142%,56.3%,121%,111%,106%
CC(C)(C)c1ccc(O)c(-c2ccccc2)c1,–,109%,110%,–,86.7%,121%,-54.2% (active),99.5%,97.1%,103%
CCOC(=O)c1[nH]c(C#N)c(C(=O)OCC)c1C,–,92.5%,90.2%,101%,94.7%,96.7%,–,104%,97.3%,93.3%
CC(C)=CCCC(C)C1=C(O)C(=O)C(C)=CC1=O (stereo not drawn),–,106%,-98.3% (active),-39% (active),88.4%,92.9%,-30.1% (active),–,-29.2% (active),122%
O=C1c2ccccc2Cc2cccc(Cl)c21,–,97.3%,82.9%,98.9%,99.1%,64.3%,39.6%,89.6%,98.8%,104%
CC(C)Nc1ccc(Nc2ccc(NC(C)C)cc2)cc1,–,30.7%,87%,70.4%,94.4%,84.1%,30.1%,62.6%,58.6%,31.3%
CCN(CC)CC(O)CNc1ccc(NCC2CO2)c2c1C(=O)c1ccccc1C2=O (stereo not drawn),–,-15.9% (active),-40.6% (active),-55.1% (active),-32% (active),81.6%,-23.1% (active),-27% (active),-29.9% (active),23.5%
O=C(CCl)N1c2ccccc2Sc2c1ccc1ccccc21,–,73.8%,70.4%,78.7%,80.7%,110%,12%,119%,6.54% (active),96.1%
Cc1cc(I)nc2ccccc12,–,109%,91.7%,107%,98.7%,117%,101%,113%,92.2%,101%
